Sampled rows, rich in hits. Any-hit rate of the full collection: about 6.3%.
Spn MK inh = S. pneumoniae MK inhibitors, primary screen, biochemical, PK/LDH-coupled NADH absorbance. inhibition, % at 10 µM. AID 555, 2006. 65,000 tested, 0.48% active. mevalonate kinase [Streptococcus pneumoniae D39]. purified MK, PK/LDH-coupled NADH absorbance 340 nm;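 active means ranked among the strongest by inhibition in the single 10 µM screen, a fixed top-ranked set picked for dose follow-up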
Autofluor 339 = intrinsic fluorescence of library compounds, ex339/em460 – biochemical, MLSMR library, data from DPM-DC assay, artefact control, profiling panel. compound autofluorescence, ex339/em460 nm, NADH buffer; hits give high values; 1 = no-compound wells, NADH background. 65,000 tested, 5.5% active. fluorescence fold increase at 10 µM;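 active means at 10 µM, mean starting fluorescence two-fold or more over control wells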;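 further: signal is the first read of a kinetic run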
Abs 340nm = compound light absorbance at 340 nm, profiling panel, artefact control, biochemical, MLSMR library, data from PS, PMK, MK assays. compound absorbance at 340 nm, fold over control. fold change at 10 µM. 65,000 tested, under 10 active. AID 708, 2007;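 active means at 10 µM dose, initial 340 nm absorbance at least 2 fold that of control wells; inactive means change under 2 fold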;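 further: initial absorbance extrapolated from kinetic A340 decline of NADH oxidation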
DPM-DC inhibit = S. pneumoniae DPM-DC inhibitors, primary screen, biochemical, PK/LDH-coupled NADH fluorescence. 65,000 tested, 0.49% active. calls only at 10 µM. diphosphomevalonate decarboxylase (Streptococcus pneumoniae D39). purified DPM-DC;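 active means the 320 compounds with the highest percent inhibition in the single-dose primary screen, excluding strongly autofluorescent ones, cut at about 32% in these data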;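 further: kinetic rate of NADH fluorescence loss reporting ADP formed by the decarboxylase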
PMK inhibit = S. pneumoniae PMK inhibitors, primary screen, biochemical, mevalonate pathway, pilot trial included. phosphomevalonate kinase (Streptococcus pneumoniae D39). purified PMK, PK/LDH-coupled NADH absorbance 340 nm. inhibition, % at 10 µM. 65,000 tested, 0.49% active. AID 539, 2006;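 active means top-ranked compounds by inhibition in the single 10 µM screen, taking a fixed number of the strongest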
NADH coupling = inhibitors of PK/LDH coupling enzymes, profiling panel, artefact control, biochemical, MLSMR library. IC50, µM (top dose mostly 10 µM). coupled PK/LDH NADH assays, four targets. AID 774, 2007. 65,000 tested, 0.02% active;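 active means single-dose screening hits from any of four coupled enzyme assays that gave an IC50 when retested across doses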;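 further: the DPM-DC format reads NADH fluorescence rather than 340 nm absorbance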
Each line names hits and unclear results; the compound was inactive in the other large screens; [ ] = remark or other dose.

Cc1cc2nnc(SCC(=O)NCc3ccco3)n2c2ccccc12	none
O=C(Nc1ccc(N2CCOCC2)cc1)C1CC1	none
Cc1ccc(N(CC(=O)Nc2cccc(C)c2)S(=O)(=O)c2cccc3nonc23)cc1	none
COC(=O)C(CC(=O)c1ccc(Br)cc1)n1ccnc1 (stereo not given)	none
COCCn1cc(C(=O)N2CCN(C)CC2)c2c3ccccc3n(C)c2c1=O	Autofluor 339 4.6 (not shown: DPM-DC inhibit)
CC(=O)N1CCc2cc(S(=O)(=O)CCC(=O)Nc3c(C)n(C)n(-c4ccccc4)c3=O)ccc21	none
COc1ccc(CCNc2oc(COc3ccc(F)cc3)nc2C#N)cc1	none
COc1ccc(N(C)S(=O)(=O)c2c(C)[nH]c(=O)[nH]c2=O)cc1	none
CCc1nnc(NC(=O)CSc2nc3c(c(=O)n2CC)SC(C)C3)s1 (stereo not given)	none
COc1cc(OC)c(-c2nnc(-c3ccc(OC)c(OC)c3OC)o2)cc1OC	Autofluor 339 2.1 (not shown: DPM-DC inhibit)
CC(C)C(=O)N1CCN(c2nc(-c3ccccc3)c3c(c2C#N)CCCC3)CC1	Autofluor 339 2.2 (not shown: DPM-DC inhibit)
Cc1cccc(NC(=O)c2cc3n(n2)C(C(F)(F)F)CC(c2ccc4c(c2)OCO4)N3)c1 (stereo not given)	none
CCN1CCCC1Cn1cnc2c([nH]c3cccc(Cl)c32)c1=O (stereo not given)	Autofluor 339 2.16
Cc1onc(COc2ccccc2O)c1Br	none
Cc1noc(C)c1COC(=O)c1ccc(-c2nc3ccccc3s2)s1	Autofluor 339 3.96
O=C(NCc1ccco1)C1CCN(c2ccc(N3CCOCC3)nn2)CC1	Autofluor 339 2.47 (not shown: DPM-DC inhibit)
O=S(=O)(c1ccc(-c2cn3ccccc3n2)cc1)N1CCOCC1	Autofluor 339 2.2 (not shown: DPM-DC inhibit)
O=C(NCc1ccco1)c1cc2ccc(O)cc2oc1=O	Autofluor 339 3.8 (not shown: DPM-DC inhibit)
Clc1ccc(-c2nnc3sc(-c4ccc(Br)o4)nn23)c(Cl)c1	none
CN(CC(=O)N1CCc2ccccc21)S(=O)(=O)c1ccc(Br)s1	none
COc1ccccc1N(CC(O)CN1C(=O)NC(C)(C)C1=O)S(=O)(=O)c1ccc(C)cc1 (stereo not given)	none
CCOC(=O)CSc1nnc(N)s1	none
CCc1ccc2[nH]c(=O)c(CN(CCN3CCCC3)C(=O)NC3CCCCC3)cc2c1	none
CCCc1nnc(NC(=O)c2c(O)c3cccc4c3n(c2=O)CCC4)s1	Autofluor 339 2.8
N#Cc1nc(-c2cccc3ccccc23)oc1N1CCCCC1	Autofluor 339 3.7 (not shown: DPM-DC inhibit)
COc1nc(-c2ccccc2)ccc1-c1noc(-c2ccccc2)n1	none
O=C(O)c1cc(-c2ccncc2)nc2ccc(S(=O)(=O)N3CCOCC3)cc12	none
CC(=O)c1ccc(N2CCN(c3ccc(C(F)(F)F)cn3)CC2)cc1	PMK inhibit 40
Cc1ccccc1-n1c(SCC(=O)c2cc(C)n(C)c2C)nnc1-c1ccncc1	none
CCN(CC)c1ccc(/C=N/n2c(=S)[nH]nc(C)c2=O)cc1	DPM-DC inhibit active, NADH coupling 39µM
O=C(O)C1CC=CCC1C(=O)Nc1ccccc1Cl (stereo not given)	none
CC(=O)c1cc2c(cc1NC(=O)CCc1ccccc1)OCO2	Autofluor 339 2.3
Fc1cc2nc(-c3ccncc3)[nH]c2cc1F	Autofluor 339 2.2 (not shown: DPM-DC inhibit)
CCOC(=O)C1=C(C)NC2=C(C(=O)CC(C)(C)C2)C1c1cccc(C)n1 (stereo not given)	Autofluor 339 4.89 (not shown: DPM-DC inhibit)
COc1ccc(N2CCN(C(c3ccccc3)c3nnnn3Cc3ccc(F)cc3)CC2)cc1 (stereo not given)	none
Cc1cc(=O)c2cc(Cl)ccc2[nH]1	none
CC1CC(C)CN(c2oc(-c3ccccc3Cl)nc2C#N)C1 (stereo not given)	Autofluor 339 3.22 (not shown: DPM-DC inhibit)
CN(C)CCCNc1oc(-c2ccc(Cl)cc2)nc1C#N	Autofluor 339 4.8 (not shown: DPM-DC inhibit)
O=C(CSc1nnc(-c2ccc(O)cc2)n1Cc1ccco1)N1CCc2ccccc2C1	none
COC(=O)c1ccc(COc2ccc(C3C4=C(CCCC4=O)Nc4onc(C)c43)cc2)cc1 (stereo not given)	Autofluor 339 2.4
O=C(NCCCn1ccnc1)c1cc(-c2ccc3c(c2)OCO3)on1	none
CCC1Cc2c(nc3c4c(nc(N5CCOCC5)c(C#N)c24)NC(C)=N3)O1 (stereo not given)	Autofluor 339 3.3 (not shown: DPM-DC inhibit)
O=C1CSC(c2cn(-c3ccccc3)nc2-c2cc3ccccc3oc2=O)N1Cc1ccco1 (stereo not given)	Autofluor 339 5 (not shown: DPM-DC inhibit)
Cc1nnc(C)c2c(C)n(C(C)c3ccccc3)c(C)c12 (stereo not given)	Autofluor 339 2.1
COc1cccc(CC(NC(C)=O)C(=O)NC2CCN(c3nc(C)cc(C)c3C#N)CC2)c1OC (stereo not given)	Autofluor 339 3
Cn1nnnc1Sc1ncnc2scc(-c3ccc(F)cc3)c12	PMK inhibit 29
CCN(CC)c1ccc(C2C(C(=O)OCCOC)=C(C)NC3=C2C(=O)CCC3)cc1 (stereo not given)	none
COc1ccc(-c2nnc(-c3cccnc3)o2)cc1OC	none
CCN(CC)c1ccc2c(Cl)c(Br)c(=O)oc2c1	none
N#Cc1nc(-c2ccc(OCc3ccccc3)cc2)oc1NCCN1CCOCC1	Autofluor 339 3.9 (not shown: DPM-DC inhibit)
O=C(NCc1ccccc1)N(Cc1nc2ccccc2c(=O)[nH]1)C1CCCC1	Autofluor 339 3.76 (not shown: DPM-DC inhibit)
CCOCCn1c(CN2CCOCC2)nc2c1c(=O)[nH]c(=O)n2C	none
Cc1cc(NC(=O)CSc2nc(-c3cccs3)cc(C(F)(F)F)n2)no1	none
CCn1c(=O)cc(SCC(=O)N2CCN(c3ccccc3OC)CC2)c2ccccc21	none
CCOC(=O)C1=C(CSc2n[nH]c(N)n2)NC(=O)NC1C (stereo not given)	none
CC(NC(=O)COc1ccccc1)C(c1ccccc1)N1CCN(C)CC1 (stereo not given)	none
CCCC(=O)c1c(NC(C)C)cc(C)oc1=O	none
CCN(CC)CCNC(=O)CCCCn1c(=S)[nH]c2c([nH]c3ccc(OC)cc32)c1=O	Spn MK inh 42.0
COc1ccc2[nH]c(=O)c(CN(CCCN3CCOCC3)C(=O)NCc3ccccc3)cc2c1	Autofluor 339 3.3
COc1ncnc(OC)c1NC(=O)c1ccc(F)cc1	Spn MK inh 63.0
CCC(C)NC(=O)c1ccccc1NS(=O)(=O)c1ccc(OC)c(OC)c1 (stereo not given)	none
COc1ccc(CN2C(=O)c3ccccc3C2C(=O)NC2CCCC2)c(OC)c1 (stereo not given)	PMK inhibit 25
O=C(O)CCc1nn2c3ccccc3nc2n(CCN2CCCCC2)c1=O	Autofluor 339 4.4 (not shown: DPM-DC inhibit)
N#Cc1c(N)nc(-c2ccccc2)nc1-c1ccccc1	none
COc1ccccc1-c1nnc(SCC(=O)OC(C)C)o1	none

Source: PubChem BioAssay
